TLR4 MyD88 comp – TLR4-MyD88 interaction inhibition in cells; O00206+Q99836; 200,000 compounds, 0.18% hits; inhibition, % at 8.4 µM; HeLa CL3-4 TLR4/MyD88 BLA complementation, FRET ratio; in the data active means inhibition above about 25%;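 further: 0% = vehicle and 100% = reference inhibitor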
ABHD5 PLIN5 PPI – inhibitors of human ABHD5-perilipin-5 interaction; 360,000 compounds, 0.78% hits; inhibition, % at 4 µM; Split G. princeps luciferase complementation, luminescence, 4 h; Q00G26+Q8WTS1;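 active means inhibition above the mean inhibition across every tested compound plus 3 SD, cut at about 22% in these data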;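 further: 0% = DMSO only wells and the 100% control is not disclosed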
Beta2AR agonist – activates human beta-2 adrenergic receptor causing internalization | 340,000 compounds, 0.43% hits | P07550 | Am2.2-beta2AR cells, FAP receptor internalization, flow cytometry | response, % (test concentration not listed);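 active means response above a set limit, near 3 SD of response in nonfluorescent compounds, cut at about 42% in these data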
TLR9-MyD88 block – TLR9-MyD88 interaction inhibition | Q9NR96+Q99836 | CHO BLA complementation TLR9-MyD88, CCF4 FRET ratio | inhibition, % at 4.98 µM | 340,000 compounds, 0.21% hits | AID 504734;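 active means inhibition above the mean over all tested compounds plus 3 SD, cut at about 21% in these data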;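 further: 0% = DMSO only wells and 100% = clavulanate BLA inhibitor control wells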
NOD2-RIPK2 inh – inhibitors of human NOD2-RIPK2 interaction. AID 624267. inhibition, % at 4.98 µM. CHO BLA complementation NOD2-RIPK2, CCF4 ratio. 360,000 compounds, 0.38% hits. O43353; in the data active means inhibition above about 21%;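 further: 0% = vehicle only and 100% = reference blocker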
NTR1 agonist – activates human neurotensin receptor 1 | activation, % at 20 µM | NTR1-U2OS beta-arrestin-GFP spot imaging, agonist mode | P30989 | 330,000 compounds, 0.17% hits;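 active means activation at or above 40% of the spot to cytoplasm intensity ratio, with at least 20 cells analyzed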;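 further: 0% = DMSO without peptide and 100% = 100 nM NTR1 peptide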
ABHD5-PLIN5 conf – ABHD5-PLIN5 interaction inhibition, confirmed | shares compounds with ABHD5 PLIN5 PPI | biochemical ABHD5-PLIN5 interaction, luminescence | inhibition, % at 4 µM | 2,200 compounds, 67% hits; in the data active means inhibition above about 23%;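 further: 0% = DMSO vehicle wells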
HNF4 split-luc – active in HNF4 split-luciferase counter-screen for ABHD5-PLIN5 inhibitors; shares compounds with ABHD5 PLIN5 PPI; HNF4 dimerization, luminescence, biochemical; inhibition, % at 4 µM; 2,200 compounds, 77% hits; AID 651674;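 active means mean inhibition across replicate wells exceeding the computed hit threshold, cut at about 13% in these data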;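 further: light from luciferase halves that rejoin when HNF4 fusion proteins dimerize; 0% = DMSO only wells and the 100% control is not given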
Target sequence (P41235 whole entry, looked up, the tested form may be a part): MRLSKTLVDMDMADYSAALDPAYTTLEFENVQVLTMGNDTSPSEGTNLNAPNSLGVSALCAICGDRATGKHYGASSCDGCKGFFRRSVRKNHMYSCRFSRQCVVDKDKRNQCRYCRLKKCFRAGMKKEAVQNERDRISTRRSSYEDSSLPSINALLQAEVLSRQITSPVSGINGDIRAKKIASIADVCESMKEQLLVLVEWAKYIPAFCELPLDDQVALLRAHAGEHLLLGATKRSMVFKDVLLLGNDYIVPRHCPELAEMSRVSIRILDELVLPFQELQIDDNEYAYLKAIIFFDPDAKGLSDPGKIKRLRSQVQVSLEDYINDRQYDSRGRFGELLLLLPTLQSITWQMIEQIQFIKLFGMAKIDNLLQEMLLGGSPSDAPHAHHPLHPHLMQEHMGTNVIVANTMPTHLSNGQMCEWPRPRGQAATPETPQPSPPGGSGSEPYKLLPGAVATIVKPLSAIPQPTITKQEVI
Active calls of the source: *; / = not tested or not shown. Most compounds without a hit are left out; they make up all but 1.5% or so of the library.

SMILES | TLR4 MyD88 comp | ABHD5 PLIN5 PPI | Beta2AR agonist | TLR9-MyD88 block | NOD2-RIPK2 inh | NTR1 agonist | ABHD5-PLIN5 conf | HNF4 split-luc
COc1ccc(Cn2c(-c3ccccc3)nc3c(c(=O)c4ccccc4n3C)c2=O)cc1 | -9 | 1 | -3 | 3 | -9 | 13 | / | /
S=C(NCCCN1CCOCC1)N1CCN(c2nc(-c3ccc(Cl)cc3)cs2)CC1 | -5 | 32* | 13 | -6 | 10 | 8 | 17 | 3
COC(=O)[C@H](NC(=O)c1cc(-c2ccccc2)sc1N)C(C)C | / | -6 | / | / | -14 | / | / | /
O=C(NCc1ccco1)c1cc2nc(-c3cccs3)cc(C(F)(F)F)n2n1 | -2 | 23* | -9 | 7 | 19 | 2 | 13 | 16*
CCOC(=O)Cn1c(=N)n(CCOc2ccc3ccccc3c2)c2ccccc21 | 3 | 25* | 33 | 3 | 15 | 10 | 9 | 9
CC(OC(=O)/C=C/c1ccc2ccccc2n1)C(=O)Nc1ccc(S(N)(=O)=O)cc1 (centres undefined) | / | 25* | 4 | 0 | 2 | 3 | 28* | 21*
CCc1cccc(NC(=O)COC(=O)CSc2ccc(C)cc2)c1 | / | -1 | / | 4 | 1 | / | / | /
CC(C)[C@H](CN1CCC[C@H]1CN1C(N)=NC[C@@H]1Cc1ccccc1)N1C[C@@H](Cc2ccccc2)N(CCc2ccc(Cl)c(Cl)c2)C1=N | / | 36* | 12 | -4 | -8 | -1 | 23* | 6
COc1cc(C)c2sc3ccccc3c(=O)c2c1NCCN(C)C | / | 32* | / | 0 | 5 | / | 27* | 8
O=C(N[C@@H](Cc1ccccc1)C(=O)CCl)OCc1ccccc1 | / | 65* | 47* | 7 | 12 | 29 | 96* | 106*
COc1cc(NC(=O)C/C(C)=N/NC(=O)C(=O)NC2CCCCC2)c(OC)cc1Cl | -17 | 24* | 0 | -2 | -6 | -1 | 6 | 5
Cc1ccc(-c2csc(NC(=O)c3ccc(-c4ccccc4)cc3)n2)o1 | 2 | 55* | 29 | -5 | 9 | 1 | 25* | 27*
Cc1nn(-c2ccccc2)c2nc(-c3ccncc3)cc(C(=O)NCc3ccco3)c12 | 6 | 24* | 12 | 7 | 9 | 12 | 21 | 26*
CC(C)C[C@@H](CN1CCC[C@H]1CN1C(=O)C(=O)NC[C@@H]1Cc1ccccc1)N1C[C@H](Cc2ccc(O)cc2)N(CC2CCCCCC2)C(=O)C1=O | / | 20 | / | / | -18 | / | / | /
COc1ccc(CN(C)C(=O)c2ccc(NC(=O)CC3SC(N4CCCCC4)=NC3=O)cc2)c(OC)c1 (centres undefined) | / | 2 | 9 | -3 | -8 | / | / | /
Cc1ccc(S(=O)(=O)N2CCOCC2)cc1C(=O)NCCCN1CCCC1=O | / | -11 | / | 5 | -16 | / | / | /
COC(C/C=C/C(=O)COCc1ccccc1)OC | / | 24* | 14 | -7 | 0 | 2 | 46* | 43*
O=C(NCc1cccc(F)c1)c1cccc2c1C(=O)c1ccc(N3CCOCC3)cc1S2(=O)=O | / | 25* | 9 | -1 | -2 | 0 | -1 | 16*
Cn1cccc1/C=C1\CC(C(C)(C)C)C/C(=C\c2cccn2C)C1=O (centres undefined) | 14 | 25* | 7 | 4 | 5 | -4 | 12 | 26*
CC(C)(C)NC(=O)C(c1ccccc1F)n1c(=O)c(-c2ccco2)nc2ccccc21 (centres undefined) | / | 54* | / | / | -13 | / | 91* | 36*
O=C(O)c1cc([N+](=O)[O-])c(Sc2nc3ccccc3[nH]2)c([N+](=O)[O-])c1 | / | 35* | -1 | -11 | 11 | 2 | 53* | 54*
CN1CCN(C(=S)c2cn(Cc3ccc(Br)cc3)c3ccccc23)CC1 | -1 | 28* | -8 | -3 | 6 | 0 | 8 | 3
CNC(C)C#Cc1ccc2c(=O)c3ccccc3oc2c1 (centres undefined) | / | 10 | 2 | -7 | 6 | 5 | / | /
